# Measurements taken from ChEMBL document CHEMBL3988442, “University of Dundee, Small-Polar-MMV Screening Library” (2021).
# Screen size: about 48,000 compounds; about 13,000 (27%) showed an effect of 50% or more. The list shows a part of the results.
# Test system: Wolbachia pipientis
# Experiment: Anti-Wolbachia Cell-Based Screen
# Assay type: functional
# Parameters: scale not given: in the data most compounds retested in dose-response had high values
# Details: 5 µM
row,SMILES,Percent Effect
1,CC(NC(=O)OC(C)(C)C)c1nnc(S(=O)(=O)Cc2ccccc2Cl)o1 (configuration not stated),135.1%
2,CC(C)Oc1cccc(C(=O)C2CCCN(C(=O)c3ccnn3C)C2)c1 (configuration not stated),-5.247%
3,COc1cccc(CNc2cc(C)nc(-c3ccncc3)n2)c1OC,-14.13%
4,O=C(C1CCCN(CCc2ccc3c(c2)CCO3)C1)N1CCCC1 (configuration not stated),96.85%
5,CS(=O)(=O)N1CCCC(c2cncc(Nc3ccccn3)n2)C1 (configuration not stated),103.2%
6,CNC(=O)[C@@H](c1ccccc1)N1CCC[C@H]1C(=O)NCc1cccnc1.Cl.Cl,-3.423%
7,CCc1nnc(S(=O)(=O)Cc2cc(Cl)c3c(c2)OCO3)n1C,-5.495%
8,COC(=O)C1CCN(C(=O)NCC(C)Cc2cccs2)CC1 (configuration not stated),-16.38%
9,CC(=O)N1C[C@@H](c2ccsc2)[C@@H]2CN(Cc3ccccc3C)CC[C@@H]21,115.6%
10,Fc1ccc(OCC2CCCO2)c(NCc2noc(C3CC3)n2)c1 (configuration not stated),2.456%
11,Cc1ncsc1C(=O)NCCSCCCO,-0.9457%
12,CCn1cc(S(=O)(=O)NCC(OC)c2cccc(Cl)c2)cn1 (configuration not stated),-3.186%
13,COc1coc(CN2CCCC(CCc3c(F)cccc3F)C2)cc1=O (configuration not stated),17.04%
14,COc1cccc(COCC(=O)N2CCCC(c3nncn3C)C2)c1 (configuration not stated),-0.5429%
15,CS(=O)(=O)N1C[C@@H](Oc2ccccn2)[C@H]2OCCC[C@H]21.O=C(O)C(F)(F)F,12.05%
16,CN(C)CCCC(=O)NC1CC(C)(C)Cc2nc(C(C)(C)C)ncc21 (configuration not stated),112.6%
17,COc1ccc(-c2noc(C(=O)NCCN3CCCCC3)n2)cc1OC,-3.645%
18,CC(C)c1nc(CN2CCOC(CNc3cccnn3)C2)cs1 (configuration not stated),87.62%
19,OC[C@H]1CN(Cc2c(Cl)cccc2Cl)C[C@H]1CN1CCCCC1,2.429%
20,Cc1ccc2nc(C3CCCN3Cc3cccc(CCN)c3)[nH]c2c1 (configuration not stated),-6.155%
21,Cc1ccc(S(=O)(=O)N2CCC(S(C)(=O)=O)CC2)cc1C,132.3%
22,Cc1ccc(NC2CCN(C(=O)c3cc(C(N)=O)cs3)CC2)nn1,7.568%
23,Cc1ccnc(NC(=O)c2cncc(C3CCNCC3)n2)c1,117.9%
24,CCCOCC(=O)N1CCC2(CC1)c1nc[nH]c1CCN2S(C)(=O)=O,-9.401%
25,CC(C)C(=O)N1Cc2ccccc2CC2(CCCCN2C)C1 (configuration not stated),96.75%
26,N#CCCSc1sc2c(O)cc(O)nc2c1C#N,107.9%

row,SMILES,Percent Effect
1,Cc1c[nH]nc1C1CCCCN1C(=O)CC1(O)CCCCC1 (configuration not stated),121.5%
2,Cc1ccc(NCCCNC(=O)NCC2CCS(=O)(=O)C2)nc1 (configuration not stated),4.563%
3,Cc1ccsc1C(=O)Nc1cc(Br)c(=O)n(C)c1,-6.468%
4,O=C1CC(NS(=O)(=O)N2CCOCC2)CN1Cc1ccccc1 (configuration not stated),1.886%
5,CCOc1cccc2c1OCC(C(=O)NS(=O)(=O)c1ccc(Br)s1)=C2,97%
6,Cn1cccc1C(=O)N1C[C@@H]2CCCO[C@@H]2[C@H](N2CCOCC2)C1,10.78%
7,CCN1CCC2(CN(C(=O)N(C)C)CC23CCN(CC2CC2)CC3)C1=O.O=C(O)C(F)(F)F (configuration not stated),-42.34%
8,CS(=O)(=O)N1CCC2(CCN(Cc3nccs3)CC2)CC1.O=C(O)C(F)(F)F,12.17%
9,CCc1ncc(CN2CCCN(CC3CC3)C(C(C)C)C2)cn1 (configuration not stated),-1.309%
10,CCCS(=O)(=O)N1CCC2(CC1)CN(c1ccccn1)CCO2.O=C(O)C(F)(F)F,3.761%
11,CCCN1CC(NC(=O)Nc2nc(C)n(C(C)C)n2)CC1=O (configuration not stated),-10.65%
12,COC(=O)c1ccc(CN2CCC(c3noc(C)n3)CC2)s1,44.67%
13,Cc1ccc(N2CCCC(NC(=O)C(C)(C)C#N)C2=O)cc1 (configuration not stated),-7.395%
14,Cn1cc(C2CCCN2C(=O)CCCOCc2ccccc2)cn1 (configuration not stated),2.254%
15,Oc1cccc(CN2CCN(c3nccc(CCC(F)(F)F)n3)CC2)c1,0.5395%
16,Cc1c(CN2CCc3[nH]cnc3C2C2CC2)[nH]c2ccc(F)cc12 (configuration not stated),10.14%
17,CC1CCCN(c2ccc(C(N)=O)cc2NC(=O)CC2=CCNCC2)C1 (configuration not stated),16.61%
18,CC1CCN(CCCNS(=O)(=O)c2cc(F)cc(F)c2)CC1.Cl,-12.88%
19,CCSCCNc1nc(-c2ccccn2)nc2c1c(C)nn2C,-9.72%
20,Cc1nccc(-c2ccccc2)c1C(=O)N1CC[C@](C)(O)[C@H](C)C1,-6.254%
21,COCC(=O)NCC[C@H]1CC(C)(C)Oc2ccccc21,119%
22,COCc1noc(C2(c3ccc(F)cc3)CCOCC2)n1,-32.93%
23,CCN1CC(O)CN(C(=O)c2cccc(C(F)(F)F)c2)CC1=O (configuration not stated),106.7%
24,CN(C)C(=O)C1CCN(Cn2ccc(-c3ccc(F)cc3)n2)CC1,-0.7457%
25,CC(C(=O)Nc1ccc(N2CCCC2)nc1)n1ccnc1 (configuration not stated),-0.9927%
26,O=C(c1cnccn1)N1CCCC2(CCCN2Cc2cccnc2)C1 (configuration not stated),8.648%

row,SMILES,Percent Effect
1,O=C(c1ccccc1)N1CCO[C@@H]2CN(Cc3ccc[nH]3)C[C@@H]2C1,106.1%
2,Cc1noc(C(C)C)c1C(=O)NCC1CCCN1Cc1ccccc1 (configuration not stated),-8.242%
3,CC(C)N(Cc1cccnc1)C(=O)CNc1ccc(C#N)cc1,-12.71%
4,Cc1nn(C)c2ncnc(N3CCCC(OCc4ccccn4)C3)c12 (configuration not stated),-6.916%
5,Cc1ccc(N2CC[C@@H]3[C@@H]2CCN3C(=O)Cc2cccs2)nn1.O=C(O)C(F)(F)F,109.8%
6,Cc1csc(CN(C)C(C)C(=O)N2CCc3ccccc3C2)n1 (configuration not stated),7.72%
7,Cc1cc(CN(C)C(=O)c2cc(COc3ccccc3)[nH]n2)n[nH]1,-16.83%
8,CCc1cn[nH]c1C1CCN(C(=O)c2cc(C#N)c(=O)[nH]c2C)CC1,0.2267%
9,Fc1cnc(N2CCC3(CC2)CN(Cc2ccccn2)CCO3)nc1.O=C(O)C(F)(F)F.O=C(O)C(F)(F)F,3.828%
10,CCN(CC)C(C(=O)NCc1ccc(N2CCCC2)nc1)C(C)C (configuration not stated),0.1706%
11,CCc1ccc(C2CCCCCN2Cc2nc(CCOC)no2)o1 (configuration not stated),-5.886%
12,Cc1nc(C)n(CC2CCCN2CCCc2ccccc2)n1 (configuration not stated),-4.599%
13,Cc1cc(N2CCC(O)CC2)nc(C)n1,10.82%
14,Cc1cccc(NC(=O)CNC(=O)Cn2ncc(Cl)c(Cl)c2=O)c1C,-3.817%
15,COCC(=O)NCCc1nc(N(C)C)ncc1-c1ccncc1,144%
16,CN(CCO)Cc1nnc(C2CCN(C(=O)C(C)(C)C)CC2)n1C,1.717%
17,Cc1cc(C(=O)N2CCNC(=O)C2)c(C)n1CC(F)(F)F,-17.07%
18,CN(Cc1c(F)cccc1Cl)C(=O)c1cnn(CCN2CCCCC2)c1,4.459%
19,CCOc1cc(C(=O)NS(C)(=O)=O)cc(-c2ccccc2)c1OC,4.998%
20,COCC(=O)N1CCCn2c(CN3CCCC3)nnc2C1,85.92%
21,Cc1nnc([C@H]2CC[C@@H]3[C@@H](CCN3CC3CCOCC3)O2)o1,-4.928%
22,CCc1ccc2nc(C)cc(C(=O)NC3CCNC3=O)c2c1 (configuration not stated),1.98%
23,CC(=O)N1CCCC(c2nc(-c3ccccc3)c[nH]2)C1 (configuration not stated),-5.299%
24,CCN1CCN(C2CCN(Cc3c(C)noc3C)CC2)C1=O,-0.1089%
25,O=C(CCn1ccnc1)N1CC[C@@H](c2ccc3ccccc3c2)[C@H](O)C1,3.256%
26,O=C(c1[nH]nc(C2CC2)c1Cl)N1CCN(C2CC2)C(=O)C1,-4.23%

row,SMILES,Percent Effect
1,CNC(=O)CCS(=O)(=O)Cc1nnnn1-c1ccccc1,7.116%
2,CNc1cncc(C2CCN(C(=O)c3coc(C)n3)CC2)n1,81.53%
3,NC(=O)NC(=O)CCn1ccc(-c2ccc(F)cc2)n1,-9.81%
4,CS(=O)(=O)c1ccc(CN2CCCC3(C2)C(=O)Nc2ccccc23)cc1 (configuration not stated),12.45%
5,Cn1ccnc1CNc1c(F)cccc1-n1cccn1,-3.206%
6,Cc1ccccc1C(=O)N1CCC2(CCCN2CCN(C)C)CC1.O=C(O)C(F)(F)F.O=C(O)C(F)(F)F,100.3%
7,CN1CCN(C[C@H]2OC[C@@H]3CCN(C(=O)c4cnccn4)C[C@@H]32)CC1.O=C(O)C(F)(F)F.O=C(O)C(F)(F)F,-7.535%
8,COCCN1CCC(c2ncc(C(=O)N3CCOCC3)c(C)n2)CC1,139.1%
9,CC1(C)CC(=O)N(CC(=O)Nc2ccon2)c2ccccc21,100.4%
10,CC(NC(=O)NCc1ccoc1)c1ccc2c(c1)CC(=O)N2 (configuration not stated),110.9%
11,CC(OCc1ccccc1)C(=O)NCc1ccc(N(C)C)cc1 (configuration not stated),130.9%
12,NC(=O)CCSCc1ccc(Br)c(F)c1,-4.384%
13,COc1ccccc1C1CNC(=O)c2nc(-c3cnn(C)c3)[nH]c2C1 (configuration not stated),-3.18%
14,Cc1cc(-n2cncn2)ccc1C(=O)Nc1ccc(N2CCCC2)cn1,-10.21%
15,O=C(c1ncoc1C1CCCO1)N1CCC2(CCCCC2)CC1 (configuration not stated),-6.426%
16,CC(C(=O)N1CCOCC1)S(=O)(=O)Cc1noc(C(C)(C)C)n1 (configuration not stated),-4.281%
17,Cc1cnccc1-n1nc(C(C)C)nc1CCc1cnccn1,-10.93%
18,O=C(CN1CCOC(Cn2cccn2)C1)NC(C1CC1)C1CC1 (configuration not stated),-1.772%
19,CCN(C)S(=O)(=O)N(CC)Cc1cccc(-c2ccncc2)c1,31.71%
20,Cc1c(-c2nc(-c3cccc(CN4CCOCC4)c3)no2)cnn1C,-3.312%
21,CC(CO)NC(=O)Nc1ccc(Cl)cc1OCC(F)(F)F (configuration not stated),-4.812%
22,OC1(CNc2cc(C(F)(F)F)nc3ccccc23)CCOCC1,28.2%
23,O=C(O)[C@H]1C[C@H](C(=O)NC2CC2)CN(Cc2ccc(-c3cc[nH]n3)s2)C1,-5.985%
24,CN(Cc1nnc2ccccn12)C(=O)CC1CCCCC1,-9.634%
